The values that follow come from PubChem BioAssay (NCI).

The panel holds about 79,000 compounds, 15% with a hit somewhere; the sample as a whole holds those more often. Calls of active or inactive are those of the source. No stated cut-off is given here; in the data, active means growth inhibition above about 70%; inactive means the rest.

The nature of the assay: NCI Yeast Anticancer Drug Screen. Data for the sgs1 mgt1 strain (AID 161).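 Further: 0% = growth of cultures given vehicle only.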 The conditions noted are these: S. cerevisiae sgs1 mgt1 strain, at 50.0 µM (retest, dose inferred, filed as 5.0), active compounds read high. Summed up: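 Test agents were incubated with a DNA-repair-mutant yeast strain. Growth was then read and compared against vehicle-treated controls.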
Take `CCCc1cc(C(=O)OCC)cc(CCC)c1O`: the growth inhibition is 27% (inactive).
On to `CC(C)[N+]([O-])(CCCNc1c2ccccc2nc2cccc([N+](=O)[O-])c12)C(C)C`, for which the growth inhibition was 98% (active).
In the case of `COc1cc2c3c(cccc3c1)C(=O)N(CCN(C)C)C2=O` it was 23% (inactive); in that of `NC(=O)NN=C(CS)CS`, 32% (inactive); in that of `Cc1ccc(NC(=O)/C(Cl)=C(\Cl)C(=O)O)cc1C`, 100% (active).
The result for `CCN(CC)CC[n+]1ccc2c(C)c3[nH]c4ccc(O)cc4c3c(C)c2c1` reads 13% (inactive).
In the case of `CC(CC(C)(C)[N+](C)(C)C)[N+](C)(C)C` (centres undefined) it was 91% (active); in that of `COc1ccc(OC)c2cc3ccccc3cc12`, 27% (inactive); in that of `Nc1ncncc1C(C1=C(O)COC1=O)C1=C(O)COC1=O`, 13% (inactive).
For `CSC1=NNC(SC)=NN1`, the growth inhibition is 100% (active).
In the case of `Cc1c(Cl)ccc2c1S(=O)(=O)c1cccc(Cl)c1-2`, the growth inhibition is 28% (inactive).
The result for `[O-][n+]1c2ccc(O)cc2nc2ccc(Cl)cc21` reads -1% (inactive).
`COc1ccc2ccc3ccccc3c2c1C=O`: the growth inhibition was 68% (inactive).
Consider `Nc1ccc2c(c1)C(=O)c1cccc(N)c1C2=O`, for which the growth inhibition is 66% (inactive).
In the case of `O=C(c1ccc(Cl)cc1Cl)C(Cl)Cl` it was 99% (active); in that of `COc1cc(C(=O)/C=C/c2ccccc2O)ccc1O`, 98% (active); in that of `O=Cc1cccc2ccc3ccccc3c12`, 73% (active).
The result for `O=C(Nc1ccc(Cl)cc1)OCC#CCCl` reads 98% (active); that for `Cn1ccnc1Oc1ccc(Cl)cc1`, 37% (inactive).
The result for `c1ccc2c(c1)C(=NCCCN1CCCCCC1)c1cccn1-2` reads -7% (inactive); that for `C/C(=N\O)C1CC2C=C(C#N)C1N(Cc1ccccc1)C2` (centres undefined), 24% (inactive); that for `O=[N+]([O-])C(=C(Sc1ccccc1)Sc1ccccc1)C(Cl)=C(Cl)Cl`, 53% (inactive).
For `CCCCCCCCCC/C=C\C(=O)O`, the growth inhibition was 58% (inactive).
The result for `COc1ccc(N=C2C(=O)Nc3ccc(Br)cc32)cc1` reads 23% (inactive); that for `COc1ccccc1C(=O)OCC1CCCN2CCCCC12` (centres undefined), 40% (inactive).
The result for `CC(C)(Br)C(=O)/C=C/c1ccc(Cl)c(Cl)c1` reads 77% (active); that for `Nc1ccccc1CC(O)C(=O)O` (centres undefined), 95% (active).
The result for `CC(=O)N/N=C/C(C)(C)C(C)(C)/C=N/NC(C)=O` reads 78% (active); that for `CN(C)c1nc2sc3c(c2c(=O)o1)CCCC3`, 19% (inactive).
On to `CC(C)OC(=O)Oc1ccccc1OC(=O)OC(C)C`, for which the growth inhibition was -6% (inactive).
In the case of `Cc1ccc(N)c(S)c1` it was 36% (inactive).
In the case of `O=C(O)c1ccccc1NC(=S)c1ccccc1`, the growth inhibition is 65% (inactive).
In the case of `COC(=O)c1ccc(NCC2=CC(=O)C=CC2=O)cc1O` it was 98% (active).
In the case of `NC(N)=N/N=C\c1c2ccccc2cc2ccccc12` it was 47% (inactive); in that of `COC(=O)CSSCc1ccc([N+](=O)[O-])cc1`, 97% (active); in that of `CCS(=O)(=O)c1ccc(/C=C/C=N/NC(=S)NCC(C)C)cc1`, 62% (inactive).
In the case of `N#CC(C(=O)Nc1ccccc1)C1=C(Cl)C(=O)c2ccccc2C1=O` (centres undefined), the growth inhibition is 98% (active).
In the case of `C[C@H](CCC(=O)NN)[C@H]1CC[C@H]2[C@@H]3CC[C@@H]4C[C@H](O)CC[C@]4(C)[C@H]3CC[C@]12C` it was 51% (inactive); in that of `CC[n+]1ccc2c(C)c3[nH]c4ccc(O)cc4c3c(C)c2c1`, 31% (inactive).
